# Reference: PMC5540273 (PLoS ONE, 2017)
# What was measured:
# Conditions in all cases: concentration: 1 μM, replicates: in singlicate; n = 1
# [1] = test system: T1, NIM1
# T1 construct: gene MGC42105
# [2] = test system: NLK
# [3] = test system: T2, OSR1
# T2 construct: gene OXSR1
# [4] = test system: PAK1
# [5] = test system: PAK2
# [6] = test system: PAK3
# [7] = test system: PAK4
# [8] = test system: PAK6
# [9] = test system: PAK7
# [10] = test system: T3, PCTK1
# T3 construct: gene CDK16
# 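Also: KINOMEscan kinase panel screen.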
Structure (SMILES),%Inh [1],%Inh [2],%Inh [3],%Inh [4],%Inh [5],%Inh [6],%Inh [7],%Inh [8],%Inh [9],%Inh [10]
CCS(=O)(=O)c1ccc(OC)c(Nc2nccc(-c3c(-c4cccc(NC(=O)c5c(F)cccc5F)c4)nn4ncccc34)n2)c1 [GSK326180],7%,48%,9%,0%,0%,14%,0%,11%,3%,2%
Clc1ccc(-c2nn3ncccc3c2-c2ccnc(Nc3ccc4c(c3)OCCO4)n2)cc1 [GW829116],0%,61%,0%,0%,28%,0%,0%,2%,0%,0%
O=C(Nc1ccccc1F)NC1CCN(c2ccnc(Nc3ccc(F)cc3)n2)CC1 [GSK1379800],32%,12%,0%,1%,0%,0%,0%,0%,0%,0%
COC(=O)Nc1nc2ccc(Oc3ccc(NC(=O)Nc4cc(C(F)(F)F)ccc4F)cc3)cc2n1C.Cl [GW692089],32%,8%,0%,0%,0%,6%,0%,0%,0%,0%
FC(F)(F)c1ccc(/C=C/c2cncnc2Nc2ccc3[nH]c(Cc4ccccc4)nc3c2)cc1 [GW709199],0%,9%,0%,4%,16%,0%,0%,0%,0%,0%
Cn1cc(-c2ccc3c(c2)CCN3C(=O)Cc2cccc(Cl)c2)c2c(N)ncnc21 [GSK2606590],0%,0%,16%,17%,22%,46%,0%,0%,9%,0%
O=C(Nc1cccc(-c2nn3ccccc3c2-c2ccnc(Nc3cccc(C(F)(F)F)c3)n2)c1)c1c(F)cccc1F [GSK292658],2%,33%,19%,9%,6%,21%,0%,0%,0%,2%
CN1CCN(CCCNc2nccc(-c3c(-c4ccc(F)cc4)nn4cc(C(F)(F)F)ccc34)n2)CC1 [GW621581],0%,55%,6%,8%,7%,30%,0%,0%,0%,0%
Cl.Cl.NCC(NC(=O)c1cc(-c2ccccc2)c(-c2ccnc3[nH]ccc23)s1)c1ccccc1 (stereo not drawn) [GSK1321561],50%,55%,15%,4%,0%,30%,0%,12%,44%,7%
Cc1ccc(C)c(NC(=O)NC2CCN(c3ccnc(Nc4ccc(F)cc4)n3)C2)c1 (stereo not drawn) [GSK1379720],43%,4%,0%,4%,2%,14%,0%,0%,0%,0%
Cc1ccc(S(=O)(=O)Nc2ccc(Nc3nccc(Nc4cccc5[nH]ncc45)n3)cc2)cc1 [GSK581271],26%,56%,13%,14%,12%,35%,0%,18%,0%,2%
CN(C)Cc1ccc(-c2ccc3c(Nc4ccc(Oc5ccccn5)cc4)ccnc3c2)o1 [GW567148],23%,0%,15%,0%,0%,22%,0%,0%,0%,3%
CCn1c(-c2nonc2N)nc2c(C#CC(C)(C)O)nc(OC[C@H](N)c3ccccc3)cc21 [GSK943949],0%,7%,0%,0%,0%,27%,94.6%,97.9%,98%,0%
Nc1n[nH]c2cnc(-c3ccccc3)cc12 [SB-642124],29%,31%,12%,21%,15%,34%,0%,0%,6%,11%
Nc1ncc(-c2cccnc2)c2scc(-c3ccc4c(c3)CCN4C(=O)Cc3ccccc3)c12 [GSK683281],11%,47%,19%,18%,19%,62%,18%,0%,7%,1%
O=C(Nc1cccc(Oc2ccc3nc(NC(=O)C4CC4)cn3n2)c1)c1ccccc1C(F)(F)F,0%,37%,0%,8%,6%,4%,0%,9%,0%,0%
NCCCC(NC(=O)c1cc(Br)c(-c2ccnc3[nH]ccc23)s1)c1ccccc1.O=C(O)C(F)(F)F.O=C(O)C(F)(F)F (stereo not drawn) [GSK1287544],15%,0%,57%,2%,41%,67%,2%,56%,29%,10%
C[C@@H](Oc1cc(-n2cnc3cc(-c4ccnc(NCCS(C)(=O)=O)c4)ccc32)sc1C(N)=O)c1ccccc1Cl [GSK907232],69%,14%,20%,6%,32%,26%,0%,0%,0%,7%
CC(C)c1nc(-c2cccc(NS(=O)(=O)c3c(F)cccc3F)c2F)c(-c2ccnc(Nc3ccc(N4CCOCC4)nc3)n2)s1 [GSK2008607],1%,97.5%,0%,27%,18%,93.3%,0%,9%,20%,99.5%
Cl.NC(=O)c1cccc(Nc2nccc(Nc3ccc(Oc4c(Cl)cccc4Cl)c(Cl)c3)n2)c1 [GW659009],7%,0%,15%,34%,8%,72%,0%,0%,0%,0%
Cc1ccc(C(=O)Nc2ccc(Nc3ccnc4cc(-c5nccs5)ccc34)cc2O)cc1.Cl [GW494702],19%,0%,6%,0%,0%,9%,1%,0%,0%,0%
COc1cccc(-c2ccc3c(NC(=O)C4CC4)n[nH]c3n2)c1 [SB-710903],46%,49%,13%,0%,0%,1%,0%,0%,8%,10%
c1ccc(-c2cnc3nccnn23)cc1 [AH20685],0%,0%,0%,13%,20%,2%,0%,0%,0%,7%

Structure (SMILES),%Inh [1],%Inh [2],%Inh [3],%Inh [4],%Inh [5],%Inh [6],%Inh [7],%Inh [8],%Inh [9],%Inh [10]
Cc1occc1-c1ncc(OC[C@@H](N)Cc2c[nH]c3ccccc23)cc1-c1ccc2[nH]nc(C)c2c1.O=C(O)C(F)(F)F [GSK682037],33%,39%,8%,97.5%,68%,32%,2%,15%,36%,0%
COc1cccc(C2=C(Nc3ccc(Cl)c(C(=O)O)c3)C(=O)NC2=O)c1 [SB-390769],100%,22%,100%,30%,28%,0%,0%,6%,1%,0%
COc1cc(Nc2nccc(N3CCC(NC(=O)Nc4cccc(C(C)=O)c4)C3)n2)cc(OC)c1OC (stereo not drawn) [GSK1379753],11%,21%,6%,0%,0%,100%,0%,7%,13%,10%
COc1cccc(C(=O)Nc2cccc(Oc3ccc4nc(NC(=O)C5CC5)cn4n3)c2)c1,0%,0%,0%,17%,26%,23%,18%,15%,0%,0%
c1ccc(Oc2ccc(Nc3ccnc4cc(-c5ccc(CNCCN6CCOCC6)o5)ccc34)cc2)nc1 [GW567145],20%,12%,2%,0%,0%,3%,0%,0%,0%,0%
CN1CCN(Cc2cccc(-c3ccc4c(Nc5ccc(Oc6ccccc6)cc5)ccnc4c3)c2)CC1 [GW578342],22%,41%,4%,16%,0%,29%,0%,0%,0%,0%
CCCCc1nn2ncccc2c1-c1ccnc(Nc2ccc(N3CCN(C)CC3)cc2)n1 [GW684941],47%,54%,12%,23%,0%,0%,0%,48%,1%,26%
O=C(Nc1n[nH]c2cc(-c3ccoc3)ccc12)C1CC1 [SB-738481],100%,4%,0%,0%,15%,18%,0%,0%,0%,61%
COc1cc(Nc2nccc(-c3c(-c4cccc(NC(=O)c5c(F)cccc5F)c4)nn4ccccc34)n2)cc(OC)c1OC [GSK323521],39%,0%,4%,11%,5%,44%,9%,7%,6%,3%
Cn1cc(-c2ccc3c(c2)CCN3C(=O)Cc2cccc(F)c2)c2c(N)ncnc21 [GSK2603358],24%,0%,37%,0%,0%,31%,0%,0%,0%,4%
Oc1cc(Nc2ccnc3cc(I)ccc23)ccc1F [GW552771],17%,58%,8%,0%,0%,17%,0%,0%,0%,3%
CCc1ccc(-c2ccc3c(c2)-c2c(cnn2C)S(=O)(=O)N3C)cc1,0%,11%,0%,0%,2%,0%,1%,9%,0%,0%
C[C@@H]1CC[C@@H](C(=O)Nc2ccccc2)CN1c1cc(-c2ccc3c(N)n[nH]c3c2)nc(N)n1 [GSK2286062],23%,11%,10%,20%,6%,0%,0%,0%,6%,0%
Cc1cccc(NC(=O)Nc2ccc(Oc3ncnc4ccn(C)c34)cc2)c1,0%,0%,0%,0%,0%,0%,0%,0%,0%,0%
CN(C)S(=O)(=O)c1cc(-c2ccc3nccc(-c4cccc(S(N)(=O)=O)c4)c3c2)cnc1N [GSK1669921],11%,4%,0%,7%,21%,39%,1%,3%,0%,5%
COc1cc(Nc2ncc3c(C)nc(-c4cc5ccccc5[nH]4)n3n2)cc(OC)c1OC [GW869516],0%,0%,0%,5%,22%,69%,33%,23%,28%,0%
CC(=O)Nc1nc2cnc(Nc3cc(NC(=O)c4cccc(C5(C#N)CC5)c4Cl)ccc3C)nc2s1,6%,33%,0%,12%,0%,0%,7%,0%,9%,6%
COc1cc(Nc2nccc(N3CCC(NC(=O)c4cc5ccccc5s4)C3)n2)cc(OC)c1OC (stereo not drawn) [GSK1379760],6%,0%,2%,4%,2%,9%,0%,0%,0%,0%
CSc1cccc2c(-c3ccncn3)c(-c3ccc(F)cc3)nn12 [GW514786],19%,70%,8%,11%,25%,19%,0%,3%,0%,2%
Cl.c1ccc(-c2ccc3c(Nc4ccc5[nH]ccc5c4)ccnc3c2)nc1 [GW440138],29%,36%,4%,0%,0%,0%,0%,0%,0%,0%
O=C(NC1CCN(c2ccnc(Nc3ccc(F)cc3)n2)C1)c1cc2ccccc2s1 (stereo not drawn) [GSK1379716],34%,31%,11%,18%,16%,19%,0%,0%,4%,0%
COc1cc2c(cc1OCCN1CCNCC1)ncc1c3ccc(C#N)cc3[nH]c21,66%,0%,20%,0%,4%,0%,0%,8%,0%,16%
